Measurements as given in PubChem BioAssay (NCATS).
Records with an inconclusive call do not appear. Active and inactive are the calls of the source. Calls come from the whole dose curve; as a rule, active = well fitted inhibition curve with a large enough effect; inconclusive = small, poorly fitted or top-dose-only effect; inactive = no such curve, though single readings can be large or run the other way. Square brackets hold non-standard residues; d marks the D form. Peptide text beside a SMILES is read from it. ξ: configuration not given here. ξL = CC(C)CC(N)C(=O)O

molecular target: Nuclear receptor subfamily 1 group I member 3 (Homo sapiens) (UniProt Q14994); test: qHTS for Constitutive Androstane Receptor (CAR) Antagonist screened against the NCATS CANVASS Library (AID 1347372); details: HepG2-hCAR-CYP2B6 luciferase, CITCO-stimulated antagonist mode; series mostly up to 46.1 µM; activity change, negative = inhibition: at the top concentration;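 for activity change, negative = inhibition: cells stimulated with 50 nM CITCO agonist so inhibition reflects antagonism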
Sequence (Q14994 whole entry, looked up): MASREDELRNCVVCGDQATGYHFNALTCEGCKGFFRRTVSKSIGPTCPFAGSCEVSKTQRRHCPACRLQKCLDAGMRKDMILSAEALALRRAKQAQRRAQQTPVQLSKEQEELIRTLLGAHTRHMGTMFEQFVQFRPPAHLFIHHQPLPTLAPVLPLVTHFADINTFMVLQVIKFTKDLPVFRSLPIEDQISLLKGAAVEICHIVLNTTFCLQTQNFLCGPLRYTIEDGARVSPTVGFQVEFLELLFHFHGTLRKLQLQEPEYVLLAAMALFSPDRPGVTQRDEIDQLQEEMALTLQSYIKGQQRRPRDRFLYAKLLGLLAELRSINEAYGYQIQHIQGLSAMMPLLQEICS
In short: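 Luminescence readout (ONE-Glo, 30 min RT) of CYP2B6-2.2kb reporter in HepG2-hCAR cells after 24hr, 37C treatment with compound against 50 nM CITCO; CellTiter-Fluor viability read beforehand.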
% is set by controls: 0 for no effect and ±100 for the full control effect; potency is the fitted concentration of half-maximal effect.

Structure (SMILES) | activity change, negative = inhibition | Potency
CC(=O)N[C@H](C)c1nc(/C=C/C=C/C(=O)CC2CC(=O)CC[C@]2(C)O)cs1 (some centres undefined) | 7.13% (inactive) | –
CN1C(=O)C(=O)N2C(=C[C@]3(c4c[nH]c5ccccc45)c4ccccc4N[C@H]23)C1=O | -0.686% (inactive) | –
CN1CC[C@]23c4ccccc4N[C@H]1[C@]21CCN(C)[C@H]3Nc2ccccc21 | 21.4% (inactive) | –
O=C1CC(c2ccc(O)cc2)Oc2ccccc21 (centres undefined) | 340% (inactive) | –
COc1c(O)cc(O)c2c(=O)cc(-c3ccccc3)oc12 | 89.5% (inactive) | –
COC1C(C)OC(OCC23C[C@@H]4[C@H](C)CC[C@H]4C4(C=O)CC2C=C(C(C)C)C34C(=O)O)[C@@H](O)[C@H]1O (some centres undefined) | 28.5% (inactive) | –
CN1CC[C@@]2([C@@]34CCN(C)[C@@H]3Nc3ccccc34)c3ccccc3N[C@@H]12 | -11.5% (inactive) | –
COc1ccc(-c2oc3cc(OC)cc(OC)c3c(=O)c2O)cc1 | 48.3% (inactive) | –
CC[C@@H](C)[C@H]1NC(=O)C(CC(C)C)NC(=O)[C@@H](CC(C)C)NC(=O)[C@H](Cc2c[nH]c3ccccc23)NC(=O)CNC(=O)[C@@H](CC(N)=O)NC1=O (stereo partly drawn) (cyclo(GW[dL][ξL][dI][dN])) | -12.5% (inactive) | –
Cc1cc(O)cc2c1C(=O)c1c(O)cc(O)cc1C2=O | 6.98% (inactive) | –
C=C(Cl)[C@](Cl)(CBr)CC[C@@H](Br)C(C)(C)Cl | 20.3% (inactive) | –
C=C(C)C(=O)O[C@H]1C[C@@]2(C)OC(=CC2=O)/C(C)=C\[C@H]2OC(=O)C(=C)[C@H]12 | – | 11.7 µM (active)
C=C[C@]1(C)CC[C@@H]([C@H](C)C(=O)CC=C(C)C)O1 | 19% (inactive) | –
[C-]#[N+][C@@]12C(=O)[C@@H]3[C@@H](O[C@@]4(C(=O)N(C)c5cccc1c54)C3(C)C)C(=O)[C@@]2(C)C=C | 30.2% (inactive) | –
